# Laboratory results published in ChEMBL document CHEMBL4513216, “Probing the Open Global Health Chemical Diversity Library for Multistage-Active Starting Points for Next-Generation Antimalarials” (ACS Infect Dis, 2020).
# About 2,700 (4%) of roughly 68,000 compounds showed an effect of 50% or more. Shown is part of a subset that was picked to be rich in strong results.
# Test system: Plasmodium berghei
# Assay: Screen against P. berghei liver stage (PbLuc), transformed with Luciferase, at 2uM
# Assay type: functional, HepG2
# Settings: tested at 2 uM
row,Structure (SMILES),INHIBITION
1,O=C(C1CC1)N1CCN(C(=O)C2CC(=O)N(c3ccccc3Br)C2)CC1 (centres undefined),10.42%
2,CCC[C@@H](NC(N)=O)C(=O)N1Cc2ccccc2-c2ccccc2C1,-9.87%
3,Cc1ccccc1C(C)NC(=O)c1ccc(=O)n(C)c1 (centres undefined),64.9%
4,CCCn1ncc(C2CC(=O)NCc3nc4sc(C)cn4c32)c1C (centres undefined),55.36%
5,Cc1nnc(CN2CCCC2c2ccc(Cl)c(Cl)c2)o1 (centres undefined),-107.58%
6,COc1ccccc1C1CCCN1CC(=O)N1CCC(C(N)=O)CC1 (centres undefined),50.32%
7,CN(Cc1ccccc1)CC(O)Cn1cnc2ccc(Br)cc2c1=O (centres undefined),-12.19%
8,Cc1nn(C)c(C)c1NC(=O)CN1CCCC1c1noc(C(C)C)n1 (centres undefined),12.66%
9,Cc1c(F)cccc1S(=O)(=O)NCC(C)(C)CC(C)O (centres undefined),15.2%
10,N#Cc1cccnc1NCCc1cc(F)cc2c1OCOC2,4.68%
11,COc1ccc(NC(=O)c2ccccc2NCc2ncnn2C)cc1,-25.35%
12,O=C(Cc1ccccc1F)N1C[C@@H]2COC[C@]2(COc2cccnc2)C1,-2.44%
13,Cc1ccc2oc(SCC(N)=O)nc2n1,-30.1%
14,Cn1nccc1C(=O)N1CCC(n2cc(-c3ccsc3)nn2)CC1,15.68%
15,Cc1ccc(F)c(NS(=O)(=O)c2cc3c(c(C(=O)O)c2)OCCO3)c1,-45.83%
16,CCO[C@H]1CO[C@@]2(CCN(Cc3ccc4c(c3)OCO4)C2)C1,-23.42%
17,NC(=O)CN1CCC(C(=O)NCCc2nc(-c3ccccc3)cs2)CC1,-13.72%
18,CC(NC(=O)CSCC(N)=O)c1ccccc1Oc1ccccc1 (centres undefined),51.7%
19,Cc1noc(C)c1-c1ccc(C2CCCN2C(=O)c2ccncn2)nc1 (centres undefined),5.15%
20,Cc1cc(N2CCC3(CCC(=O)N(CCCO)C3)CC2)nc(N(C)C)n1,57.75%
21,Cc1cc(C)nc(N2CCC(CNC(=O)c3ccccn3)CC2)n1,27.39%
22,CN(Cc1ccco1)C[C@H]1OC[C@@H]2CN(c3ncc(F)cn3)CC[C@@H]21,17.89%
23,CCc1nc(CC(=O)N2CCC(C(=O)N3CCCC3)CC2)cs1,-30.23%
24,Cc1nc(C)c(CC(=O)N2CCC(c3ccn4nccc4n3)CC2)s1,3.58%
25,O=C(Nc1cn[nH]c1)c1ccc(O)nc1,45.75%
26,Cc1cc(=O)n2ncnc2n1CC(O)c1cc(F)ccc1F (centres undefined),6.97%

row,Structure (SMILES),INHIBITION
1,O=C(COc1ccc(Cl)cc1)N1CCOCC1c1ncon1 (centres undefined),-29.5%
2,O=C(c1cccc(NCCO)c1)N1CCOCC1,10.74%
3,COc1ccc(C(=O)N2CCOCC2c2ccc(C)o2)cc1 (centres undefined),39.93%
4,COc1cc(N2CCC3(CCN(Cc4csc(C)n4)C3)CC2)ncn1,7.76%
5,CCn1ncc(CN2CCc3nc(-c4cccnc4)nc(O)c3C2)c1C,21.14%
6,Cc1ccc(S(=O)(=O)N2CCC(N3CCCCC3)CC2)cc1C,-25.62%
7,COc1ccc2c(c1)CCCN2Cc1nc2c(cnn2C)c(=O)[nH]1,-70.71%
8,CCC1c2ccccc2CCN1C(=O)c1ccnc(C(=O)OC)c1 (centres undefined),20.34%
9,O=C(CCN1CCOCC1)Nc1cccc(CNCc2ccsc2)c1,3.54%
10,COc1c(C2CCCN2C(=O)c2cc(C)on2)c(C)nn1C (centres undefined),51.94%
11,O=C(N1CCCC(n2cncn2)C1)C1(c2ccc(Cl)cc2)CCC1 (centres undefined),45.83%
12,CCOC(=O)C1CCN(Cc2csc(-c3ccc(C)o3)n2)CC1,-0.76%
13,CCC(=O)N1CCC2(CC1)CC(CC(=O)N(C)C)c1ccc(F)cc12 (centres undefined),-0.45%
14,O=C(c1ccc(O)nc1)N1CCc2ccc(O)cc2C1,55.39%
15,CS(=O)(=O)N1CC2(CCN(C(=O)c3csnn3)CC2)c2ccccc21,54.01%
16,Cc1ncc(CN(C)C(=O)Nc2ccc(CN3CCOC3=O)cc2)s1,10.61%
17,COCC1CN(Cc2ccc(C)o2)Cc2nnn(C)c21 (centres undefined),38.83%
18,CS(=O)(=O)CCC(=O)N(CCc1cccc(F)c1)C1CC1,29.22%
19,CCC(CO)N(C/C(C)=C/c1ccco1)Cc1ccsc1 (centres undefined),5.85%
20,CNC(=O)CN1CCOCC12CCN(Cc1ccncc1)CC2,34.47%
21,CCOC(C)c1noc(CN(C)C(=O)c2cc3ccccn3c2)n1 (centres undefined),52.08%
22,COCCN1CCc2ccc(=O)n(Cc3csc(C)n3)c2CC1,-80.01%
23,CC(C)NC(=O)N1CCOC2(CCCN(c3cccc(C#N)c3)C2)C1 (centres undefined),24.82%
24,NCC1CCC2(CCN(C(=O)c3ccccn3)CC2)CO1 (centres undefined),-5.44%
25,CSCc1noc(Cn2ncn3cccc3c2=O)n1,46.15%
26,Cc1cc(C)c2nc(CN3CCC(C#N)CC3)cc(O)c2c1,3.91%

row,Structure (SMILES),INHIBITION
1,CCOCCN1CCN(CC(=O)N2CCC2)CC1CC (centres undefined),53.98%
2,Cc1ccc(N2CC[C@@H]3O[C@@H](COCc4cccnc4)CC[C@@H]32)nn1,-64.19%
3,CCn1c(NCc2ccccn2)nc2c(C)nn(C)c2c1=O,50.9%
4,O=C(c1cccc(C2CCNC2)c1)N1CCC(c2ccncc2)CC1 (centres undefined),-0.41%
5,NC(=O)C1(Cc2ccc(-c3ccccc3)cc2)CCNC1 (centres undefined),9.18%
6,Cc1ccc(C2(O)CCN(C(=O)CCn3ccc(=O)[nH]c3=O)CC2)nc1,-3.56%
7,CCc1ccc(C(=O)O)cc1S(=O)(=O)N(C)c1cccc(C)c1,-2.2%
8,COC(=O)C(CCSC)NC(=O)Cc1c(C)nn(-c2ccccc2)c1C (centres undefined),-60.22%
9,CN(CCO)CC1COCCN1C(=O)C1CCCCC1 (centres undefined),-23.4%
10,CCn1cc(CNc2ccc(F)c(N3CCCS3(=O)=O)c2)cn1,67.51%
11,Cc1cccc(N2CCN(CCC(=O)NCc3nnc[nH]3)CC2)c1,71.67%
12,O=C(NCCNc1cnccn1)N1CCCC1,-12.31%
13,CCc1nnc2n1CCN(C(C(=O)N(CC)CC)c1ccccc1)C2 (centres undefined),47.85%
14,CC(C)n1nc2c(cc1=O)CN(CCOc1ccc(C#N)cc1)CC2,9.8%
15,CCCC1(CO)CCCN(C(=O)CNC(C)=O)C1 (centres undefined),15.27%
16,CC(C)(C)C(=O)NCCC(=O)NS(=O)(=O)c1ccc2c(c1)OCCO2,73.37%
17,CC(C)=CCN1C[C@@H]2CN(C(=O)c3cnccc3C)C[C@]2(C(=O)O)C1,-9.48%
18,COCCN1CCCn2cnc(CNC(=O)N(C)C)c2C1,2.33%
19,CCc1nc(CN2CCCN(C(=O)c3cnc(C)cn3)CC2)cs1,-12.19%
20,CN(C)c1nc2c(c(N3CCC4(CCCNC4=O)C3)n1)CCCC2 (centres undefined),42.17%
21,O=C(NCc1cccnc1)c1cn(CCc2ccccc2)nn1,17.19%
22,COCCNC(=O)Cn1cc(NC(=O)c2ccc(C(C)(C)C)cc2)cn1,-38.81%
23,Cc1ccc(C)c(OC2CCN(C(=O)c3ccc(C)[nH]c3=O)CC2)c1,54.85%
24,CCC(CC)CNCC1(S(C)(=O)=O)CCOCC1,59.99%
25,Cn1cccc1C(=O)N1CCN(CC2CC2)c2ncccc2C1,8.13%
26,COC(=O)CNC(=O)c1scnc1C,-7.24%

row,Structure (SMILES),INHIBITION
1,Cc1nnc(SCCC(=O)N(C)Cc2c(F)cccc2Cl)[nH]1,21.97%
2,CN(C)c1nc2c(c(N(C)C)n1)CCN(C(=O)CN1C[C@H]3CC[C@@H]1C3)C2,-34.98%
3,CCCc1nc(CNC(C)Cn2cccn2)cs1 (centres undefined),-6.71%
4,CN(C)c1ccc(NC(=O)CN2CCS(=O)(=O)CC2)cn1,71.64%
5,CN(C)CCOCc1cncc2c1CCN(C(=O)c1cscn1)C2,-30.85%
6,CCS(=O)(=O)NCc1nc(C)cc(N2CCCCC2)n1,19.12%
7,COc1ccccc1OC1CCN(C(=O)CCCn2ccnc2)CC1,29.9%
8,CC1CN(Cc2ccccc2)CCCN1CCCS(C)(=O)=O (centres undefined),53.99%
9,O=C(NCC1(c2cccs2)CCCCC1)N1CCOC(CO)C1 (centres undefined),-46.5%
10,CCc1ncc(C(=O)NCCNc2ccncc2)s1,-23%
11,Cc1cccc(C(C(=O)NCCCc2nnc3ccccn23)N(C)C)c1 (centres undefined),-0.59%
12,CC(C)NC(=O)Nc1ccc(CNCc2cccc(C#N)c2)cc1,-68.26%
13,Cn1nc2c(cc1=O)CN(CCOc1ccccc1C#N)CC2,-45.4%
14,O=C(CC1CCCCC1)N1CCC(c2ncc3c(n2)CCNC3)CC1,6.4%
15,CN(C)C(=O)N1CCO[C@@H]2CC(COCc3cccnc3)C[C@H]21 (some centres undefined),20.01%
16,Cc1ccc2c(c1)C(=O)NCC1(CCN(C(=O)c3cc(C)no3)CC1)O2,9.51%
17,Cc1nn(C)cc1C(=O)N1CCCN(C2Cc3ccccc3C2)CC1,19.12%
18,CCc1ncncc1C(=O)NCCNS(=O)(=O)c1ccc(C)cc1,-41.64%
19,c1ccc(-c2nc(CCNCc3cccnc3)co2)cc1,30.88%
20,CN(CCn1cccn1)S(=O)(=O)c1cccc(F)c1C#N,-2.19%
21,Cc1cnn(CC2CCCCN2CC(=O)Nc2nc(C)cs2)c1 (centres undefined),67.69%
22,Cc1ccc2cc(C3(O)CCN(C(=O)CN4CCCC4)CC3)ccc2n1,8.65%
23,CCOC(=O)CNC(=O)Cn1c(-c2ccoc2)nc(C)c1C,-19.53%
24,Cc1cn2nc(N3CCCC3C(=O)N3CCSCC3)sc2n1 (centres undefined),55.36%
25,O=C(NCCc1cc(F)ccc1F)NCC(O)C1CC1 (centres undefined),30.69%
26,N#Cc1ccc(OC2CCN(C(=O)c3ccccc3Cl)CC2)nc1,54.47%
